# The panel holds about 79,000 compounds, 15% with a hit somewhere; the sample as a whole holds those more often. Unmarked numbers belong to inactive results. No stated cut-off is given here; in the data, active means growth inhibition above about 70%; inactive means the rest.
# Experiment: NCI Yeast Anticancer Drug Screen. Data for the rad50 strain (AID 155);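 further: 0% = growth of vehicle-only cultures of the same strain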
# Conditions: S. cerevisiae rad50 strain growth inhibition; at 50.0 µM; stronger effect = higher value
# Procedure, shortened: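 Growth of the mutant yeast was measured after compound exposure and referenced to vehicle-treated cultures.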
row,Structure (SMILES),growth inhibition [%]
1,O=CN(c1ccccc1)c1ccccc1,3.8
2,COC1(OC)CC2C(=O)N(Cc3ccccc3)C1C(S(=O)(=O)c1ccccc1)C2S(=O)(=O)c1ccccc1 (stereo not given),27.6
3,COC(=O)c1c2c(cc3c1CC1(Cc4cc5c(cc4C1=O)CCC5)C3)CCC2 (stereo not given),-23.4
4,COc1ccc(CCNC(=O)Cc2ccc(Cl)cc2)cc1OC,3.65
5,Cc1c(Cl)c(C)c(Cc2c(C)c(Cl)c(C)c(Cl)c2O)c(O)c1Cl,-4.7
6,CC1OC(OC2C(CO)OC(O[C@H]3CC[C@@]4(C)C(=CC[C@H]5[C@@H]6C[C@@H]7O[C@]8(CC[C@@H](C)CN8)[C@@H](C)[C@@H]7[C@@]6(C)CC[C@@H]54)C3)C(O)C2O)C(O)C(O)C1O (stereo not given in full),-17.1
7,CC1=CC(NCCC(=O)O)NC(=O)N1 (stereo not given),4.25
8,COc1cccc(C2CC(C)(N3CCCC3)Oc3cc4c(cc32)OCO4)c1O (stereo not given),7.5
9,CC(C)[C@H]1CC[C@@](C)(C(=O)O)C1,12.4
10,CC[N+](C)(CC)CC(O)C[N+]1(C)CC2CCCCC2C1 (stereo not given),13.1
11,Nc1nc(N)nc(SCC(=O)O)n1,8.55
12,COc1nc(NC2OC(CO)C(O)C(O)C2O)c(C(C)=O)c(=O)n1C (stereo not given),12.2
13,CC(=O)OC1CC2CCC1(c1ccccc1)C2 (stereo not given),0.85
14,Nc1c(Cl)cc2c(c1Br)C(=O)c1ccccc1C2=O,13.7
15,Cc1ccc(OC(=O)c2cc([N+](=O)[O-])cc([N+](=O)[O-])c2)cc1,4.4

# Reference: PubChem BioAssay (NCI)
